# Screening results as filed in PubChem BioAssay.
# An excerpt weighted towards active compounds, which were near 2.2% of everything screened.
# KLF5 inhibitor: kruppel-like factor 5 inhibition | DLD-1 KLF5 promoter-luciferase reporter, luminescence | inhibition, % at 5 µM | actives 0.23% (n = 290,000);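 active = inhibition above a per-plate limit of that plate's mean compound inhibition plus 3 SD, cut at about 60% in these data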;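 also: 0% = DMSO wells and 100% = LY294002 at 200 µM; higher means less KLF5 promoter-driven luciferase light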
# aSyn UTR inh: 5' untranslated region of α-synuclein, MLPCN primary screen | actives 0.82% (n = 300,000) | AID 1813 | inhibition, % (tested at 7.5 µM) | alpha-synuclein 5'UTR reporter, inhibitor activity; in the data active = inhibition above about 60%; inconclusive = no clear call, values can overlap the other calls;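 also: H4 neuroglioblastoma cells stably carrying SNCA 5'UTR luciferase fusion; 0% = DMSO wells and 100% = positive control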
# BaF3 tox: parental Ba/F3 viability inhibition as JAK2V617F counter-screen; CellTiter-Glo ATP luminescence; inhibition, % at 5.6 µM; actives 1.1% (n = 220,000);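 active = inhibition above a per-campaign cutoff, the mean inhibition of all tested compounds plus 3 SD, cut at about 27% in these data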;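 also: 0% = DMSO wells and 100% = JAK Inhibitor I control wells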
# APP 5UTR inh: APP translation inhibition | SH-SY5Y APP 5'UTR-luciferase reporter, luminescence | inhibition, % at 2 µM | actives 0.82% (n = 190,000);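 active = inhibition above a set limit, derived from the sample mean plus 3 SD, cut at about 45% in these data; inconclusive = one replicate passes the limit while the other fails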
# Ba/F3 V617F tox: reduce viability of Ba/F3 cells dependent on JAK2V617F | Ba/F3 EpoR-JAK2V617F viability, ATP luminescence | inhibition, % at 5.6 µM | actives 1.1% (n = 220,000) | AID 1446;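 active = inhibition above the campaign mean plus 3 SD over all tested compounds, cut at about 24% in these data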;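 also: cytokine-independent growth of Ba/F3 cells driven by EpoR plus mutant JAK2; 0% = DMSO-treated cells and 100% = JAK inhibitor I control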
# IEC-6 cytotox: kills IEC-6 intestinal cells in KLF5 counter-screen | IEC-6 cytotoxicity, luminescence viability | inhibition, % at 5 µM | actives 0.78% (n = 290,000) | AID 1825;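 also: 0% = plate median of test compound wells and 100% = cytotoxic reference compound wells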
# IEC-6 tox confirm: confirmation of cytotoxic compounds in rat IEC-6 intestinal epithelial cells. shares compounds with IEC-6 cytotox. IEC-6 rat intestinal epithelial viability, luminescence. inhibition, % at 5 µM. actives 63% (n = 1,900);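 also: 0% = vehicle and 100% = reference cytotoxic drug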
# Starred values were filed as active, the others as inactive; ? = inconclusive; / = no result given. Rule as the data show it, unless noted: active = inhibition above about 22%; inactive = the rest.
SMILES,KLF5 inhibitor,aSyn UTR inh,BaF3 tox,APP 5UTR inh,Ba/F3 V617F tox,IEC-6 cytotox,IEC-6 tox confirm
O=c1c(Cl)c(Cl)cnn1-c1ccccc1,10.0,-29.4,-7.9,96.0*,-1.1,94.8*,30.8*
COc1ccc(/C=N/NC(=O)CCn2cnc(-c3ccccc3)c2-c2ccccc2)cc1OC,35.4,3.8,63.1*,79.7*,58.3*,70.7*,45.9*
Cc1cc2c(cc1C)C(c1ccccc1OC(C)C)CC(=O)N2 (stereo unspecified),27.4,-12.2,/,/,/,44.5*,30.6*
O=C(O)CCCCCCCCc1cn(Cc2ccc(C(=O)c3ccccc3)cc2)nn1,-27.5,-35.0,/,/,/,71.9*,24.4*
COC(=O)c1cn(C(=O)c2ccc(OC)cc2)c2ccccc12,31.1,-146.8,/,/,/,51.5*,33.9*
O=C(NCc1ccc2c(c1)OCO2)c1nc(S(=O)(=O)Cc2ccccc2)ncc1Cl,7.4,36.4,/,/,/,24.0*,14.6
COc1cc2ncnc(NCc3ccccc3F)c2cc1OC,0.1,4.5,/,/,/,28.5*,33.2*
O=C(NCc1cccnc1)c1ccc(NC(=O)c2cccc([N+](=O)[O-])c2)cc1,-11.3,4.1,0.1,9.7,20.6,75.3*,8.1
CC(=O)c1cccc(S(=O)(=O)N2CCCC(c3nc4c(nnn4Cc4cccc(Cl)c4)c(=O)[nH]3)C2)c1 (stereo unspecified),-9.3,15.3,/,/,/,-5.5,/
COc1ccc(-c2csc(NC(=S)NC(=O)/C=C/c3ccc(C(C)C)cc3)n2)cc1OC,18.7,12.2,/,/,/,4.0,/
CCN1C(=C(C#N)C#N)C=Cc2cc(C)ccc21,5.7,-16.9,3.4,-10.9,0.5,11.8,/
O=C(Nc1cccc(S(=O)(=O)N2CCCCCC2)c1)C1CCN(C(=O)c2ccc(Cl)cc2)CC1,/,36.4,/,/,/,/,/
COc1cc(NC(=O)c2cc(-c3ccccc3Cl)on2)cc(OC)c1OC,23.5,-75.8,/,/,/,54.6*,33.2*
Cc1onc(-c2ccccc2Cl)c1C(=O)NC(=S)Nc1ccc(C(C)C)cc1,-4.5,5.9,62.7*,/,57.7*,22.3*,-9.9
CC(C)[C@H](NC(=O)c1ccccc1Cl)C(=O)Nc1nc(-c2ccccn2)cs1,26.6,63.6*,12.4,3.4,-0.4,40.3*,39.9*
COc1ccc2nc(NC(=O)CN3C(=O)NC4(CCCCC4)C3=O)sc2c1,-27.9,-38.7,/,/,/,-5.4,/
CC1(c2ccccc2)NC(=O)N(CC(=O)Nc2ccccc2C(=O)N2CCCCC2)C1=O (stereo unspecified),/,3.7,/,/,/,/,/
Cc1cc2cc3c(cc2nc1SCC(=O)N1CCCC1)OCCO3,-4.1,2.0,/,/,/,30.2*,37.7*
O=C(Cc1ccc(-n2cccc2)cc1)NCc1cccs1,42.6,40.4,78.6*,94.1*,82.5*,72.6*,58.8*
CCOc1ccccc1/C=N/Nc1ccc(Cl)nn1,33.2,-20.1,/,/,/,-2.3,/
COc1ccc(C(=O)NC2CCCc3ccccc32)cc1[N+](=O)[O-] (stereo unspecified),19.1,21.5,/,/,/,36.2*,7.2
O=C(OCn1ncc(Br)c(Br)c1=O)c1ccccc1Cl,8.5,-40.2,37.3*,/,39.9*,23.2*,53.8*
CCC(=O)NC(=S)NNC(=O)c1ccc(OC)cc1,-22.6,18.9,4.5,-12.4,1.8,-0.4,/
CC(C)c1ccc(NC(=O)Nc2cnccn2)cc1,-81.8,-211.5,/,/,/,42.0*,15.3
Cc1cc(C)c(Cn2cnc3ccccc32)c(C)c1,-23.4,-15.4,6.8,1.8,2.2,-5.0,/
SMILES,KLF5 inhibitor,aSyn UTR inh,BaF3 tox,APP 5UTR inh,Ba/F3 V617F tox,IEC-6 cytotox,IEC-6 tox confirm
CCOC(=O)c1[nH]c(C)c(/C(O)=C2\C(=O)C(=O)N(CCN3CCOCC3)C2c2cccs2)c1C (stereo unspecified),-9.9,3.0,0.5,23.3,-1.4,25.7*,6.3
ClC(Cl)(Cl)c1nc2ccccc2n2nncc12,31.4,28.7,/,/,/,82.5*,31.1*
O=C(CCc1nnc(COc2ccccc2)o1)NCCc1cccs1,-47.1,0.9,5.9,-23.2,-1.4,-8.2,/
O=C1CN(C(=O)c2cccc(Br)c2)c2ccccc2N1,4.3,-84.6,/,/,/,37.7*,10.5
Cc1cc(Cl)n2c(nc3ccccc32)c1C#N,17.4,88.7*,29.1*,90.0*,75.6*,77.1*,37.4*
COc1cc2ncnc(NCc3ccccc3C)c2cc1OC,22.8,-1.3,4.9,-4.0,-2.8,25.1*,36.3*
O=C1N=C(C=c2ccc(=Cc3[nH]c(=O)[nH]c3O)cc2)C(=O)N1,-15.8,-15.2,0.0,/,-2.8,-0.9,/
CCOc1ccccc1NC(=O)c1nc(S(=O)(=O)Cc2ccccc2)ncc1Cl,34.4,51.1,/,/,/,98.8*,11.3
COc1ccc(OC)c(NC(=O)CCN2C(=O)c3cccc([N+](=O)[O-])c3C2=O)c1,-50.1,8.2,/,/,/,-6.6,/
Cc1ccccc1C=Nc1ccccc1C(N)=O,23.1,-15.4,18.1,-6.1,2.1,23.4*,7.9
Cc1[nH]c2ccc(-c3n[nH]c(=S)n3-c3ccccc3)cc2c1C,-31.6,6.1,2.8,-14.9,-1.9,49.4*,32.1*
COC(=O)c1sccc1NC(=O)COc1ccc(Cl)cc1Cl,-11.7,-161.7,-2.1,-53.7,-4.9,5.6,/
COc1ccccc1C(=O)C1CCCN(C(=O)CCn2cnnn2)C1 (stereo unspecified),-23.3,-12.9,1.1,/,-2.5,1.0,/
O=c1c2oc3ccccc3c2ncn1Cc1ccccc1Cl,-18.1,-9.0,5.3,0.2,1.9,37.0*,26.4*
COc1ccccc1NC(=S)N(Cc1ccco1)Cc1cc2ccc(C)c(C)c2[nH]c1=O,44.5,33.5,80.6*,/,71.2*,77.7*,53.6*
Cc1cc(C(=O)N/N=C/c2ccc3c(c2)OCO3)c2ccccc2n1,36.4,-7.0,52.2*,/,56.0*,39.4*,35.1*
COc1cc([N+](=O)[O-])ccc1NC(=O)Oc1ccc(NC(C)=O)cc1,-14.0,0.9,2.6,/,-4.1,-1.9,/
CCCc1ccc2oc(C(=O)N(C)CCn3ccnc3C)c(C)c2c1,-17.3,-8.3,/,/,/,0.1,/
O=C1CC(c2cccnc2)c2cc3c(cc2N1)OCCO3 (stereo unspecified),-1.6,36.9,11.7,-7.8,5.5,7.2,/
O=C(NCc1ccc2c(c1)OCO2)c1nc(S(=O)(=O)Cc2ccccc2F)ncc1Cl,10.8,42.0,/,/,/,35.1*,12.1
COc1ccc(NC2=C(NC(C)=O)C(=O)c3ccccc3C2=O)cc1,-12.8,18.4,/,/,/,43.5*,13.8
CN1C(=O)/C(=C/c2ccc(OCc3ccccc3F)cc2)NC1=S,-47.0,-12.5,/,/,/,0.2,/
